Our source for the z-score and composite z-score values is PubChem BioAssay.

Activity calls are given as the source filed them. Unless noted, how the calls were made is not given here.

A short description of assay [1]: compound effects on lung adenocarcinoma cell viability – A549, calcein-AM fluorescence, 48 h, basal, profiling panel (AID 1162). Further: test concentration not given here. The following applies: higher = more signal.
Assay [2] is described as follows: compound effects on differentiated 3T3-L1 adipocyte viability – cell-based, 3T3-L1 adipocytes, calcein-AM fluorescence, 48 h, basal, profiling panel (AID 1163). Further: test concentration not given here. The following applies: 3T3-L1 adipocytes viability, higher = more signal.
The nature of assay [3]: compound effects on hepatocellular carcinoma cell viability – HepG2, calcein-AM fluorescence, 48 h, basal, profiling panel (AID 1164). Further: test concentration not given here. The conditions noted are these: higher = more signal.
Assay [4] in a line: compound effects on multiple myeloma cell viability – MM1S, calcein-AM fluorescence, 48 h, basal, profiling panel (AID 1165). Further: test concentration not given here. The conditions noted are these: higher = more signal.
A short description of assay [5]: calcein-AM signal in unstimulated myeloma cells – cell-based, calcein-AM fluorescence, 48 h, PK04 Diversity Set, profiling panel (AID 1166).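 Further: cells grown under basal conditions without added stimulus; test concentration not given here.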 The following applies: RPMI8226 myeloma viability, higher = more signal.
Assay [6] is described as follows: JC-1 mitochondrial signal, unstimulated HepG2 cells – cell-based, JC-1 fluorescence, 24 h, 100 nL compound, profiling panel (AID 1167). Further: test concentration not given here. The following applies: HepG2 mitochondrial potential, higher = more signal.
The nature of assay [7]: JC-1 mitochondrial signal, unstimulated adipocytes – cell-based, JC-1 fluorescence, 3T3-L1 adipocytes, 24 h, 100 nL compound, profiling panel (AID 1168). Further: test concentration not given here. The conditions noted are these: JC-1 mitochondrial fluorescence, higher = more signal, called active from +8 up or from −8 down.
A short description of assay [8]: JC-1 mitochondrial signal, unstimulated myeloma cells – cell-based, JC-1 fluorescence, RPMI8226, 24 h, 100 nL compound, profiling panel (AID 1169). Further: test concentration not given here. The following applies: JC-1 mitochondrial potential fluorescence, higher = more signal.
Assay [9] is described as follows: JC-1 mitochondrial signal, unstimulated MM1S myeloma – cell-based, JC-1 fluorescence, 24 h, 100 nL compound, profiling panel (AID 1170). Further: test concentration not given here. The following applies: MM1S mitochondrial potential, higher = more signal.
The nature of assay [10]: resazurin metabolic signal in A549 cells – cell-based, resazurin fluorescence, 24 h, PK04 Diversity Set, profiling panel (AID 1171). Further: test concentration not given here. The following applies: A549 viability, higher = more signal, called active from +8 up or from −8 down. In general terms: Alamar Blue is a resazurin reagent that responds to reducing activity.
Assay [11] in a line: resazurin metabolic signal in HepG2 cells – cell-based, resazurin fluorescence, 24 h, PK04 Diversity Set, profiling panel (AID 1172). Further: test concentration not given here. The conditions noted are these: HepG2 viability, higher = more signal.
A short description of assay [12]: budding yeast growth changes without added modifier – OD600, strain BY4716, 24 h, basal condition, primary screen (AID 1173). The conditions noted are these: S. cerevisiae BY4716 growth, OD600, 24 h; higher = more signal, called active from +8 up or from −8 down.
Assay [13] can be described thus: viability profiling in MM1S myeloma cells – cell-based, resazurin fluorescence, basal, 24 h, PK04 Diversity Set, profiling panel (AID 1174). Further: test concentration not given here. The following applies: higher = more signal, called active from +8 up or from −8 down.
Assay [14] addresses Dihydroorotate dehydrogenase (quinone), mitochondrial (Plasmodium falciparum (isolate 3D7)) (UniProt Q08210). In words: inhibition of P. falciparum DHODH – biochemical, C-terminal His tag, absorbance 600 nm, primary screen (AID 1175).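 Further: recombinant parasite enzyme with a five histidine tag at its C terminus; test concentration not given here.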 The following applies: PfDHODH enzyme, DCIP absorbance 600 nm; higher = more signal, called active from +8 up or from −8 down.
Assay [15] is described as follows: inhibition of PAO1 biofilm formation – strain PAO1, LB-PBS medium, absorbance 600 nm, primary screen (AID 1176). Further: test concentration not given here. The conditions noted are these: P. aeruginosa PAO1 growth/biofilm, A600, 12 h; higher = more signal.
Assay [16] is described as follows: growth modulation of vineyard yeast isolate – strain RM11-1a, OD600, basal, 24 h, primary screen (AID 1177).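 Further: cultures grown under basal conditions with no added stressor; test concentration not given here.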 The following applies: S. cerevisiae RM11-1a growth, OD600, 24 h; higher = more signal, called active from +8 up or from −8 down.
Assay [17] can be described thus: growth of efflux-deficient E. coli DRC39 – strain DRC39, OD650, 24 h, E. coli filamentation inducers, primary screen (AID 1178).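 Further: growth measured as culture turbidity by optical density at 650 nm; test concentration not given here.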 The following applies: E. coli DRC39 acrAB, higher = more signal, called active from +8 up or from −8 down.
Assay [18] in a line: growth of efflux-deficient E. coli DRC39 – strain DRC39, OD650, 48 h, E. coli filamentation inducers, primary screen (AID 1179).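 Further: screen aims at cell division blockers that make cells filament.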 The conditions noted are these: E. coli DRC39 delta-acrAB growth, higher = more signal, called active from +8 up or from −8 down.
A short description of assay [19]: viability profiling in RPMI8226 myeloma cells – cell-based, resazurin fluorescence, basal, 24 h, PK04 Diversity Set, profiling panel (AID 1180).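 Further: RPMI8826 multiple myeloma cell line at 5000 cells per well; test concentration not given here.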 The conditions noted are these: higher = more signal.
Assay [20] addresses E3 ubiquitin-protein ligase XIAP (Homo sapiens) (UniProt P98170). In words: small molecules binding XIAP protein – biophysical, small-molecule microarray, fluorescence 635 nm, primary screen (AID 1181).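 Further: score merges 667 nm emission and signal to noise over triplicate slides.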 The following applies: higher = more signal.

Sequence of Dihydroorotate dehydrogenase (quinone), mitochondrial (Plasmodium falciparum (isolate 3D7)) (Q08210 whole entry, looked up): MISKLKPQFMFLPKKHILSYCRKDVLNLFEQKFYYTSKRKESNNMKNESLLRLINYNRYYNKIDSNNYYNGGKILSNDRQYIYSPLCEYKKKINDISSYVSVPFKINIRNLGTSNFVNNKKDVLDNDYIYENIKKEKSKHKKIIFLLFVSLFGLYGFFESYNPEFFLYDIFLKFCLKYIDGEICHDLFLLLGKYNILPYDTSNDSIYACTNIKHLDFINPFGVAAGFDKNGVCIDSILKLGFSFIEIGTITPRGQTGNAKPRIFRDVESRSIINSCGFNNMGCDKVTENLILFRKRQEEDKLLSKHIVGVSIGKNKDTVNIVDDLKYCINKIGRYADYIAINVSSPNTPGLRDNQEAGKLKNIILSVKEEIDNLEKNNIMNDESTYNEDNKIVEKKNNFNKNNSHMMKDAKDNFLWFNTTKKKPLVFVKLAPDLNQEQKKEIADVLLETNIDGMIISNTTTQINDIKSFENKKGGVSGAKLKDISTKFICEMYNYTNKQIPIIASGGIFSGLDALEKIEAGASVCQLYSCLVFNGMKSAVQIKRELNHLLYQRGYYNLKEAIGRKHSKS
Sequence of E3 ubiquitin-protein ligase XIAP (Homo sapiens) (P98170 whole entry, looked up): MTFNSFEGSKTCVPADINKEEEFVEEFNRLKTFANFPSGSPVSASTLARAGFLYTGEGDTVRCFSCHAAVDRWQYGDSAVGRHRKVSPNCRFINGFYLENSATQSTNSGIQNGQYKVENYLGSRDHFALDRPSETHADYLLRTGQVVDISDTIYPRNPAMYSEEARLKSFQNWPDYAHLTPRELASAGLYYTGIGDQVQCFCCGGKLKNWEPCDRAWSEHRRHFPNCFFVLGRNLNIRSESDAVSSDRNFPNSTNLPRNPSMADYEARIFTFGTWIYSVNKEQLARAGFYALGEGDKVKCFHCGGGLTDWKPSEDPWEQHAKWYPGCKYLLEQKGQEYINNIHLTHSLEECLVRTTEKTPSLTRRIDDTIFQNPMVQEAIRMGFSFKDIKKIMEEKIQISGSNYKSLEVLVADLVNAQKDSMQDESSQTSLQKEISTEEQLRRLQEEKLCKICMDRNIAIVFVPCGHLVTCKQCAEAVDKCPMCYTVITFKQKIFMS

Consider `Cc1ccccc1C(O)C1C=CC2C(=O)N(c3ccccc3)C(=O)C2N1Nc1ccc(C#N)cc1` (stereo not given), for which the z-score in assay [1] was 0.916; in assay [2], -0.175; in assay [3], 2.03; in assay [4], -0.113; in assay [5], 0.0872; in [6], 0.258. Besides, the z-score in assay [7] is -1.55 (inactive); in assay [8] it was -0.472; in assay [9] it was 0.99; in assay [10], 0.682 (inactive); in assay [11] it was -0.709; in [12], -0.257 (inactive). The z-score in [13] was 0.132 (inactive); in [15], 1.26 (inactive); in assay [16], 0.302 (inactive); in [17], 0.493 (inactive); in [18], 0.0888 (inactive); in assay [19], -0.0953. Further, the results for the composite z-score in [14] and in [20] were 0.513 (inactive) and 0.198, respectively.
With `CCc1cccc(NC(=O)O[C@H]2[C@H](OC(=O)Nc3ccccc3)[C@@H](OC(=O)Nc3ccccc3)[C@@H](OC)O[C@@H]2CO)c1`, the z-score in assay [1] is -2.42; in assay [2] it was 1.1; in assay [3], -4.04; in assay [4], -3.01; in [5], -4.29; in [6] it was -0.501. Further, the z-score was 0.963 (inactive) in assay [7]; -1.21 in assay [8]; -1.53 in assay [9]; -4.14 (inactive) in assay [10]; -2.9 in assay [11]; 0.28 (inactive) in [12]. The z-score is -5.58 (inactive) in assay [13]; 0.497 (inactive) in assay [15]; 2.4 (inactive) in [16]; 1.47 (inactive) in assay [17]; 0.711 (inactive) in [18]; -4.86 in assay [19]. In addition, the composite z-score is 0.189 (inactive) in assay [14] and 0.0153 in [20].
For the compound `COc1ccc(-c2cc3c(c(-c4ccccc4)n2)[Si](C(C)C)(C(C)C)O[C@H]3c2ccccc2)cn1`, the z-score is 0.705 in assay [1]; -0.263 in [2]; 0.674 in assay [3]; -1.48 in assay [4]; -1.85 in [5]; -1.57 in [6]. Moreover, the z-score in assay [7] was -0.739 (inactive); in assay [8] it was -0.707; in assay [9] it was -0.225; in assay [10], 1.51 (inactive); in assay [11] it was 0.158; in [12], 0.509 (inactive). Further, the z-score is 0.117 (inactive) in [13]; 0.35 (inactive) in assay [15]; -0.824 (inactive) in assay [16]; 0.0539 (inactive) in assay [17]; -0.508 (inactive) in assay [18]; 0.184 in [19]. Moreover, the values for the composite z-score in assay [14] and in assay [20] were -0.349 (inactive) and 0.113, respectively.
For `Cc1ccc(S[C@]2(C(=O)NC3CC3)CC(=O)N(Cc3cc(C(F)(F)F)cc(C(F)(F)F)c3)[C@@H]2c2ccc(CO)cc2)cc1`, the z-score in [1] is 0.902; in assay [2], 1.69; in assay [3], 0.445; in [4], 0.239; in assay [5] it was 0.16; in assay [6] it was 0.259. Besides, the z-score in assay [7] was -0.472 (inactive); in assay [8] it was -0.718; in [9], -0.792; in assay [10] it was 0.968 (inactive); in assay [11], 1.1; in assay [12], -1.03 (inactive). The z-score in assay [13] was 0.219 (inactive); in [15], 0.214 (inactive); in assay [16], -0.921 (inactive); in [17], 0.327 (inactive); in [18], 0.561 (inactive); in [19] it was 1.25. Also, the values for the composite z-score in [14] and in assay [20] were -2.37 (inactive) and 0.209, respectively.
On to `COC(=O)[C@@]1(Cc2ccccc2CN=[N+]=[N-])N=C(c2ccc(OCCCO)cc2)O[C@H]1c1ccccc1N=[N+]=[N-]`, for which the z-score in [1] was -2.1; in assay [2] it was 0.0397; in [3] it was -2.36; in assay [4], -2.99; in assay [5], -3.63; in assay [6], -0.00729. Further, the z-score was -0.222 (inactive) in assay [7]; -1.19 in assay [8]; -2.29 in [9]; -1.35 (inactive) in assay [10]; -0.806 in assay [11]; 1.49 (inactive) in assay [12]. The z-score is -3.44 (inactive) in assay [13]; 1.69 (inactive) in [15]; 2.6 (inactive) in assay [16]; 0.365 (inactive) in assay [17]; -0.762 (inactive) in assay [18]; -3.59 in assay [19]. The composite z-score was 3.12 (inactive) in assay [14] and -0.0095 in assay [20].
